Sampled rows, rich in hits. Any-hit rate of the full collection: about 2.1%.
ARNT TACC3 PPI: ARNT/TACC3 interaction disruption | Q9Y6A5 | AlphaScreen His-ARNT PAS-B/GST-TACC3 binding, luminescence; TACC3 fragment carries E629A point mutation | inhibition, % at 9.99 µM | 0.66% of 390,000 active;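 active = mean inhibition of replicates at least 50% and at least half of replicates each reaching 50%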;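 note: 0% = complete ARNT plus TACC3 wells and 100% = ARNT alone without TACC3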
rRNA inh HTS: selective bacterial rRNA inhibition in E. coli; E. coli WT GFP vs humanized-ribosome RFP mutants, fluorescence, 24 h; stronger effect = lower value; DMSO median 0, no signal -100; GFP signal change (wild-type ribosome), % (concentration not given with the values); 1.6% of 350,000 active;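 active = significant combined selectivity score with lowered wild-type GFP, culture density cut under 30%, mutant RFP and density less affected; inactive = any of these conditions unmet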
PvdQ acylase: P. aeruginosa PvdQ acylase inhibition | purified PvdQ acylase, fluorescence plate reader | inhibition, % at 10 µM | 0.063% of 340,000 active | AID 488965; in the data active = inhibition above about 30%, passing the limit was not always enough;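 note: 0% = vehicle neutral wells and 100% = reference inhibitor wells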
ERAP1 inh: ERAP1 (human) enzyme inhibition; Q9NZ08; recombinant ERAP1, Leu-AMC fluorescence, 60 min; inhibition, % at 10.7 µM; 0.15% of 340,000 active;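 active = mean replicate inhibition of at least 30%, or all replicates individually reaching that 30% level; inactive = mean below 30% and not every replicate reaching it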;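 note: 0% = neutral control wells and 100% = L-leucinethiol positive control wells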
Target sequence (Q9NZ08 whole entry, looked up): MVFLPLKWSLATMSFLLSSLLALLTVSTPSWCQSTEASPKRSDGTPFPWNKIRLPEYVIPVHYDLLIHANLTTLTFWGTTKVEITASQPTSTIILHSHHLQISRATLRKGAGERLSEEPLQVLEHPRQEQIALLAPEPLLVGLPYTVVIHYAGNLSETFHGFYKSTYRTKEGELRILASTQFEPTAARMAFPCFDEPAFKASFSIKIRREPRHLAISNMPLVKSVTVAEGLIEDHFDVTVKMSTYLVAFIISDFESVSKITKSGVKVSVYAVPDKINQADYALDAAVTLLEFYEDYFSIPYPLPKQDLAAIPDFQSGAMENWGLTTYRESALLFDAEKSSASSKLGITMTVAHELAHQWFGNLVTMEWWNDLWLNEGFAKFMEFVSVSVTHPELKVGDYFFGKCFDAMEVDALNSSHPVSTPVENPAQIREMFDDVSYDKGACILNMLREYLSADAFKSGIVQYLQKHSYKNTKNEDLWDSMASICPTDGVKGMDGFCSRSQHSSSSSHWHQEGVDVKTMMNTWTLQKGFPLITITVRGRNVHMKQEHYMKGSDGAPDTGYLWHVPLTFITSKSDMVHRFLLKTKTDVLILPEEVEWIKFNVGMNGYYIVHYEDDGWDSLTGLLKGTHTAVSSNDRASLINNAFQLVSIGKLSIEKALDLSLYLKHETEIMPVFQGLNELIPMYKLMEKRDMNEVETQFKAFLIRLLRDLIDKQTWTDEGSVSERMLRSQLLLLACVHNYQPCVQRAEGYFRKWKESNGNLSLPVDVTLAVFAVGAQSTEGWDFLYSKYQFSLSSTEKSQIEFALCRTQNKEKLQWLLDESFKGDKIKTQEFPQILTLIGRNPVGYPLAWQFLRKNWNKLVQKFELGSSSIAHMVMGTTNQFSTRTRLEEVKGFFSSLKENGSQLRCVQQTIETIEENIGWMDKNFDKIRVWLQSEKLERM
F508del corr: CFTR F508del correction in bronchial cells. 0.36% of 350,000 active. activity (quench increase), % at 7.58 µM. CFBE cells, YFP halide quenching; stimulated with forskolin plus potentiator P3; % fluorescence drop versus neutral controls;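 active = mean added fluorescence quench of at least 8% versus neutral control, with both replicates also reaching 8%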;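 note: cells transiently co-express mutant CFTR-F508del with the halide-sensitive YFP; corrector assay measuring rescue of mutant channel to the surface after 24 h compound exposure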
ARNT Alpha ctr-1: AlphaScreen artifact in ARNT/TACC3 counter-screen; 50% of 1,200 active; His-ARNT PASB-GST AlphaScreen artifact counter-screen, luminescence; shares compounds with ARNT TACC3 PPI; AC50, µM (highest dose often 68 µM), inactives show at the highest dose activity change, negative = signal decrease; AID 651705;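 active = every separate test run was called active for a drop in luminescence, with AC50 within twice the top valid dose, actives reach about 71 µM in these data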
ARNT Alpha ctr-2: AlphaScreen artifact flagged for ARNT-TACC3 inhibitors | shares compounds with ARNT TACC3 PPI | AID 720564 | AC50, µM | 70% of 45 active | Dual-tagged His-ARNT PASB-GST AlphaScreen artifact counter-screen;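 active = luminescence drop, with half-maximal potency fitted within twice the sample's top valid dose, cut at about 70 µM in these data; inactive = the rest, including signal moving the wrong way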
The depositor's hits bear a star; i = inactive; nt = no result given; + = active, no number; [ ] = remark or other dose.

SMILES	ARNT TACC3 PPI	rRNA inh HTS	PvdQ acylase	ERAP1 inh	F508del corr	ARNT Alpha ctr-1	others
C[C@H](CO)N1C[C@H](C)[C@@H](CN(C)Cc2ccc3c(c2)OCO3)Oc2ccc(NC(=O)CCCCCC(=O)Nc3ccccc3N)cc2CC1=O	-1	-1	nt	-1	-1	nt
N#CCC(=O)N/N=C\c1ccccc1OC/C=C/c1ccccc1	64*	7	13	-1	0	55µM*
O=C(N[C@@H]1CC[C@@H](CCn2cc(-c3ccccn3)nn2)O[C@@H]1CO)c1ccncc1	77*	1	nt	1	-2	38µM*
COc1ccc(Nc2nc(N)nc(CN(C)C3CCCCC3)n2)cc1	56*	nt	-4	nt	nt	-10%
O=C(NCCc1ccccc1)c1ccc(=O)[nH]c1	+	nt	-5	nt	nt	-5%
O=C(C[C@H]1CC[C@@H](NC(=O)c2ccccc2)[C@H](CO)O1)Nc1ccc(-c2ccccc2)cc1	51*	-6	nt	1	1	-1%[42 µM]
O=C(C[C@@H]1CC[C@H](NC(=O)CC2CC2)[C@@H](CO)O1)NCc1ccc(Cl)cc1	0	2	nt	6	-1	nt
O=C(NCC1CC1)[C@H]1[C@H](CO)[C@H]2Cn3c(ccc(C4=CCCC4)c3=O)[C@@H]1N2CCC(F)(F)F	0	3	nt	6	nt	nt
O=C1C=C(O)c2cccc(O)c2C1=O	52*	nt	-3	10	-3	-8%
N#Cc1c(=O)c2nc(NCCCO)ncc2n2c(=O)c3ccccc3[nH]c12	29	-2	0	6	4	nt
C[C@@H]1CN([C@H](C)CO)S(=O)(=O)c2ccc(-c3ccccc3)cc2O[C@@H]1CN(C)C	-11	3	nt	1	-2	nt
O=C(N[C@H]1CC[C@@H](CCn2cc(-c3ccccn3)nn2)O[C@@H]1CO)c1ccncc1	66*	2	nt	-1	0	31µM*
CC(=O)c1cccc(-c2ccc3c(=O)[nH]c(Nc4ccccc4)cc3c2)c1	33*	0	-2	-1	4	-21%
Clc1ccc(SCc2cc(N3CCOCC3)nc(-c3ccccn3)n2)cc1	60*	-60	11	-3	8.1*	-14%
Cc1cc(S(=O)(=O)N(Cc2ccc3c(c2)OCO3)CC2CCCO2)ccc1-n1cnnn1 (stereo not given)	-4	nt	-19	nt	nt	nt
O=C(Nc1ncc(-c2ccccc2)o1)c1cc(-c2ccccc2)on1	nt	nt	nt	nt	nt	-4%[38 µM]
O=c1oc(=S)oc2c1[C@H](c1ccc(Cl)cc1)O[C@H](C1CCCC1)C2	nt	-10	nt	-1	-2	nt
O=C(CSc1nnc(CNC(=O)c2ccc(F)cc2)o1)Nc1nccs1	63*	4	6	-1	-3	-14%
O=S1(=O)N=C(N(CCO)/N=C/C=C/c2ccccc2)c2ccccc21	55*	nt	-4	nt	nt	39µM*
COc1cc(NC(=O)C(=O)Nc2ccc3nc4n(c(=O)c3c2)CCCCC4)cc(OC)c1OC	50*	8	3	nt	-2	-7%
O=C(NCC1CC1)c1cc(-c2ccccc2)on1	nt	nt	nt	nt	nt	1%[38 µM]
CCOC(=O)c1c(N)sc(N)c1C(=O)OCC	6	nt	-12	6	nt	nt
O=c1oc2ccccc2c(O)c1C=NCc1ccccn1	58*	nt	-13	nt	nt	1%
C[C@@H]1CN([C@@H](C)CO)C(=O)c2ccccc2-c2ccccc2CO[C@H]1CN(C)S(=O)(=O)c1ccccc1F	nt	-4	nt	nt	0	nt
CCC(=O)NC(c1cc(Cl)c2cccnc2c1O)C(C)C (stereo not given)	54*	-5	-7	-2	1	69µM*
SMILES	ARNT TACC3 PPI	rRNA inh HTS	PvdQ acylase	ERAP1 inh	F508del corr	ARNT Alpha ctr-1	others
C[C@H](O)C#Cc1ccc([C@H]2[C@H](CO)N3CCCCN(C(=O)c4cccc(F)c4)C[C@@H]23)cc1	-8	5	nt	0	2	nt
Cc1[nH][nH]c(=O)c1C(c1ccc(Br)cc1)c1c(C)[nH][nH]c1=O	11*	-4	7	-2	2	-2%
N#C/C(=N\Nc1ccc(Cl)cc1)C(=O)c1ccccc1	4	nt	13	nt	nt	nt
O=C(NCC[C@H]1CC[C@@H](NC(=O)c2cccnc2)[C@H](CO)O1)Nc1ccc(F)cc1	1	0	nt	0	3	nt
O=C(NCCCN1CCOCC1)c1cc(Cl)ccc1Cl	-2	22	-15	0	-4	nt
Cc1nc(N2CCN(C)CC2)c2sc(=S)n(-c3ccccc3)c2n1	8	2	5	-2	-1	nt
Cc1sc2ncnc(N/N=C/c3ccccc3O)c2c1C	54*	nt	15	nt	nt	41µM*
O=C1CN(C(=O)COC(=O)c2ccc([N+](=O)[O-])o2)c2ccccc2N1	42*	-2	9	2	0	-1%
C[C@H]1CN([C@@H](C)CO)C(=O)Cc2cc(NC(=O)CCCCCC(=O)Nc3ccccc3N)ccc2O[C@H]1CN(C)Cc1ccncc1	21	1	nt	-4	1	nt
CCCn1c(=O)c2ccccc2n2c(SCCOc3ccc(C)cc3)nnc12	-12	-3	-6	1	2	nt
CC1CCC(NC(=O)CCNS(=O)(=O)c2ccccc2)CC1 (stereo not given)	8	5	-18	2	2	nt
CC1CCC(C(C)C)C(OCC(O)CN2CCOCC2)C1 (stereo not given)	-1	-12	14	1	-1	nt
Cc1ccc(-n2c(SCc3ccc(C#N)cc3)nnc2-c2ccccn2)cc1	0	nt	-9	nt	nt	nt
COc1ccc(-c2nc(CN3CCC(C(=O)NC4CCCc5ccccc54)CC3)c(C)o2)cc1OC (stereo not given)	56*	7	-3	0	3	-10%
O=C(Nc1nc2ccccc2s1)c1cc(-c2ccccc2)on1	nt	nt	nt	nt	nt	0%[38 µM]
Cc1ccsc1C(=O)Nc1nnc(-c2ccco2)o1	54*	nt	-5	nt	nt	48µM*
CC(=O)NCCc1nc(-c2ccc(Cl)cc2)no1	-1	1	-12	13	3	nt
Cc1nnc(NC(=O)c2ccc(S(=O)(=O)N3CCCCC3)cc2)o1	nt	nt	nt	nt	nt	nt	ARNT Alpha ctr-2=>136
CC(C)c1ccc(O)c(NC(=O)c2cncc(Br)c2)c1	-2	nt	2	nt	nt	nt
O=C(NCC(F)(F)F)[C@@H]1[C@@H](CO)[C@@H]2Cn3c(cccc3=O)[C@H]1N2CC1CCCC1	nt	-1	nt	-2	-1	nt
Cn1c(CCNC(=O)c2ccc(Cl)c(Cl)c2)nnc1SCc1ccc(Cl)c(Cl)c1	60*	nt	-15	nt	nt	-2%
Cc1ccc(S(=O)(=O)CCc2nnc(NC(=O)c3ccccc3)s2)cc1	nt	nt	nt	nt	nt	nt	ARNT Alpha ctr-2=i
O=C(Nc1ccc(-c2csc(Nc3ccccc3)n2)cc1)c1ccccc1	-21	-4	-10	0	4	nt
O=C(C[C@@H]1C[C@@H]2c3cc(NC(=O)NC4CCCCC4)ccc3O[C@@H]2[C@H](CO)O1)NCc1ccncc1	3	1	nt	-3	-4	nt
CCOc1ccc(Nc2nc(N)nc(CN(C)C3CCCCC3)n2)cc1	63*	nt	-14	nt	nt	-10%
CCc1ccc(N2CC(C(=O)N/N=C/c3cc([N+](=O)[O-])ccc3O)CC2=O)cc1 (stereo not given)	nt	9	-1	2	2	nt

Compound activity (PubChem)
